Reference: PubChem BioAssay (NCATS)
Inconclusive results are not listed. The source made the active and inactive calls. Calls follow the shape of the dose curve; as a rule, active = well fitted inhibition curve with a large enough effect; inconclusive = small, poorly fitted or top-dose-only effect; inactive = flat fitted curve, though single readings scatter.

Experiments:
Assay in all cases: Cytotoxic Profiling of Annotated Libraries Using Quantitative High-Throughput Screening (AID 1296008); also: nearly all actives have a fitted effect of over 60% in size
Settings in all cases: Five cell lines viability, CellTiter-Glo ATP luminescence, 48-72 h; max response: hits give low values
CRL-7250 = normal cell line; tested on: CRL-7250
Procedure, shortened: (§1)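 Cytotoxicity was measured as CellTiter-Glo ATP luminescence, read after 10 min at room temperature. Compound treatment of the cells lasted 48 or 72 hr at 37 degrees Celsius in a qHTS format.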

HEK293 = tested on: HEK293
Procedure, shortened: as §1

HaCat = tested on: HaCat
Procedure, shortened: as §1

KB-3-1 = tested on: KB-3-1
Procedure, shortened: as §1

NIH3T3 = tested on: NIH3T3
Procedure, shortened: as §1
% is scaled to controls: 0 for no effect and ±100 for the full control effect; potency is read from the fitted curve at half-maximal effect.

COC(=O)C1(C)CCCC2(C)c3ccc(C(C)C)cc3C(O)C(O)C12 (stereo not given)
inactive: max response (CRL-7250) -3.44% | max response (HEK293) -25.7% | outcome (HaCat) | outcome (KB-3-1) | outcome (NIH3T3)

CC(CCc1ccc(O)cc1)O[C@@H]1O[C@H](CO[C@@H]2OC(CO)[C@H](O)[C@H]2O)[C@@H](O)[C@H](O)[C@H]1O (stereo not given in full)
inactive: max response (CRL-7250) -0.0719% | outcome (HEK293) | max response (HaCat) -7.01% | outcome (KB-3-1) | max response (NIH3T3) -1.05%

CC(O)C/C=C/C=C/C(=O)OC1C=C2COC(=O)C2(O)C2(C)CCCC(C)(C)C12 (stereo not given)
inactive: outcome (CRL-7250) | max response (HEK293) -13.6% | outcome (HaCat) | max response (KB-3-1) 5.12% | max response (NIH3T3) -2.82%

CC1(C)CC[C@]2(C(=O)O[C@@H]3O[C@H](CO[C@@H]4O[C@H](CO)[C@@H](O)[C@H](O)[C@H]4O)[C@@H](O)[C@H](O[C@@H]4O[C@H](CO)[C@@H](O)[C@H](O)[C@H]4O)[C@H]3O)[C@H](O)C[C@]3(C)C(=CCC4[C@@]5(C)CC[C@H](O[C@@H]6OC[C@@H](O)[C@H](O)[C@H]6O)[C@@](C)(C(=O)O)C5CC[C@]43C)[C@@H]2C1 (stereo not given in full)
inactive: max response (CRL-7250) -2.05% | max response (HEK293) -13.5% | max response (HaCat) -5.99% | max response (KB-3-1) 2.29% | outcome (NIH3T3)

CC(CCO)CCC1C2(C)CCCC(C)(C)C2CC[C@@]1(C)O (stereo not given in full)
inactive: outcome (CRL-7250) | max response (HEK293) -13.3% | max response (HaCat) -19.9% | max response (KB-3-1) 7.08% | outcome (NIH3T3)

COC(=O)c1ccccc1O[C@@H]1O[C@H](CO[C@@H]2OC[C@@H](O)[C@H](O)[C@H]2O)[C@@H](O)[C@H](O)[C@H]1O
inactive: max response (CRL-7250) 0.973% | max response (HEK293) 4.14% | outcome (HaCat) | max response (KB-3-1) -2.26% | outcome (NIH3T3)

CCCSc1nc(NC2CC2c2ccc(F)c(F)c2)c2nnn(C3CC(OCCO)C(O)C3O)c2n1 (stereo not given)
inactive: outcome (CRL-7250) | outcome (HaCat) | max response (KB-3-1) -19.7% | max response (NIH3T3) -3.04%
active: Potency (HEK293) 18.4 µM

CNC(C)C(=O)NC(C(=O)N1CCCC1C(=O)Nc1cccc2ncccc12)C(C)C (stereo not given)
inactive: outcome (CRL-7250) | max response (HEK293) 4.04% | outcome (HaCat) | max response (KB-3-1) 2.7% | outcome (NIH3T3)

Cc1ccccc1-n1nc(-c2c(-c3ccc(F)cc3)nn3c2NC[C@@H](CO)C3)ccc1=O
inactive: max response (CRL-7250) 1.82% | max response (HEK293) -7.72% | outcome (HaCat) | max response (KB-3-1) 1.64% | outcome (NIH3T3)

NC(=O)[C@H](Cc1ccccc1)NC(=O)[C@H](CCCN=C(N)N)NC(=O)C12CC3CC(CC(C3)C1)C2
inactive: max response (CRL-7250) -2.98% | max response (HEK293) -11.4% | outcome (HaCat) | outcome (KB-3-1) | outcome (NIH3T3)

COc1ccc(C2OCC3C(c4cc(OC)c5c(c4)OCO5)OCC23)cc1OC (stereo not given)
inactive: max response (CRL-7250) 3.22% | max response (HEK293) 1.08% | outcome (HaCat) | max response (KB-3-1) -4.07% | outcome (NIH3T3)

COC(=O)C1=CO[C@@H](O[C@@H]2O[C@H](CO)[C@@H](O)[C@H](O)[C@H]2O)[C@@H]2[C@@H](C)[C@@H](O)C(O)[C@H]12 (stereo not given in full)
inactive: max response (CRL-7250) -0.07% | max response (HEK293) -12.7% | outcome (HaCat) | outcome (KB-3-1) | outcome (NIH3T3)

N#Cc1cccc(-c2c[nH]c3ncnc(N4CCOCC4)c23)c1
inactive: outcome (CRL-7250) | max response (HEK293) -6.95% | outcome (HaCat) | max response (KB-3-1) -3.64% | outcome (NIH3T3)

O=C(NCC(=O)N1CCCC1)Nc1ccc2ccccc2c1
inactive: max response (CRL-7250) 3.04% | max response (HEK293) 2.51% | outcome (HaCat) | outcome (KB-3-1) | max response (NIH3T3) -1.06%

CC(=O)OC1C(CO)OC(O[C@H]2[C@H](OC(=O)[C@]34CCC(C)(C)C[C@H]3C3=CCC5[C@@]6(C)CC[C@H](O[C@@H]7O[C@H](C(=O)O)[C@@H](O)[C@H](O[C@@H]8OC[C@@H](O)[C@H](O)[C@H]8O)[C@H]7O[C@@H]7O[C@H](CO)[C@H](O)[C@H](O)[C@H]7O)[C@@](C)(C=O)C6CC[C@@]5(C)[C@]3(C)C[C@H]4O)O[C@H](C)[C@H](OC3OC(C)C(OC4OCC(O)C(O)C4O)C(O)C3O)[C@@H]2O)C(O)C1O (stereo not given in full)
inactive: max response (CRL-7250) -0.582% | max response (HEK293) -1.35% | outcome (HaCat) | outcome (KB-3-1) | outcome (NIH3T3)

COc1ccc(/C=C/C(=O)N2CCCC2)cc1
inactive: max response (CRL-7250) 1.09% | max response (HEK293) 2.31% | outcome (HaCat) | max response (KB-3-1) 2.27% | max response (NIH3T3) -2.69%

C[C@@H]1O[C@@H](O[C@H]2[C@H](OC(=O)[C@]34CCC(C)(C)C[C@H]3C3=CCC5[C@@]6(C)CC[C@H](O[C@@H]7O[C@H](CO[C@@H]8OC[C@H](O)[C@H](O)[C@H]8O[C@@H]8OC[C@@H](O)[C@H](O)[C@H]8O)[C@@H](O)[C@H](O)[C@H]7O)C(C)(C)C6CC[C@@]5(C)[C@]3(C)C[C@H]4O)O[C@H](CO)[C@@H](O)[C@@H]2O)[C@H](O[C@@H]2O[C@H](CO)[C@@H](O)[C@H](O)[C@H]2O)[C@H](O)[C@H]1O[C@@H]1OC[C@@H](O)[C@H](O[C@@H]2OC[C@@H](O)[C@H](O)[C@H]2O)[C@H]1O (stereo not given in full)
inactive: max response (CRL-7250) 0.998% | max response (HEK293) 5% | outcome (HaCat) | max response (KB-3-1) -0.626% | max response (NIH3T3) -3.82%

Cc1ccc(C)c(S(=O)(=O)n2cnc3ccccc32)c1
inactive: max response (CRL-7250) -12.1% | max response (HEK293) -10.9% | outcome (HaCat) | outcome (KB-3-1) | outcome (NIH3T3)
